Bioassay records (PubChem BioAssay)
In the library only some 2.5% were active in any assay of this set; here they are far more common.
Cruzain noTriton – cruzain (T. cruzi) inhibition without detergent. P25779. purified cruzain, Z-FR-AMC fluorescence, no detergent. Potency, µM, for inactives: max response, negative = inhibition, most hits filed as inhibitors. hit rate 2.3% among 200,000;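 also: plate controls were enzyme without inhibitor for no effect and buffer without enzyme for full effect; nearly all actives have a fitted effect of over 40% in size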
Target sequence (P25779 123-467 limits assumed): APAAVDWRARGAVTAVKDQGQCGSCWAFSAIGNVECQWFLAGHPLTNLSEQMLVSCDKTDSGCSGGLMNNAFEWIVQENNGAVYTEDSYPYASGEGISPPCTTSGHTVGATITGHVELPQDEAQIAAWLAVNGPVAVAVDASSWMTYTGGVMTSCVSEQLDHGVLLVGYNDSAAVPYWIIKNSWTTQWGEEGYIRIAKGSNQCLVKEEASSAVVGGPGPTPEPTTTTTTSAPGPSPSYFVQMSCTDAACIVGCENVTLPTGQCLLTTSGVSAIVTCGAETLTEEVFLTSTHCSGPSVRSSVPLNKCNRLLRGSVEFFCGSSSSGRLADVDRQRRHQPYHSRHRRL
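Purified cruzain at 1.5 nM, pre-incubated 15 min with compound at room temperature in 100 mM sodium acetate pH 5.5, 5 mM DTT, 0.00005% Triton X-100. Reaction started with 2 uM Z-FR-AMC; AMC fluorescence increase over 60 s gives rate.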
Cruzain inh Det – inhibitors of Trypanosoma cruzi cruzain with detergent | P25779 | purified cruzain, Z-FR-AMC fluorescence, 0.01% Triton | Potency, µM, without a hit: max response, negative = inhibition, hits mostly inhibitors | hit rate 0.43% among 200,000 | AID 1478;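 also: plate controls were neutral wells for no effect and buffer without enzyme for full effect; nearly all actives have a fitted effect of over 40% in size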
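Enzyme 1.5 nM, Z-FR-AMC 2 uM, NaOAc 100 mM pH 5.5, DTT 5 mM, Triton X-100 0.01%; 15 min RT compound preincubation; kinetic ex360/em450, 60 s delta.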
* marks the source's active call; other numbers are inactive results; u = inconclusive. Calls follow the shape of the dose curve; as a rule, active = well fitted curve in the direction sought with a large enough effect; inconclusive = small, poorly fitted or top-dose-only effect, or another doubt; inactive = no such curve, though single readings can be large; an effect the other way counts as inactive or inconclusive. Potency is read from the fitted curve at half-maximal effect.

SMILES	Cruzain noTriton	Cruzain inh Det
Clc1ccccc1CNc1ncnc2c1c(-c1ccccc1)cn2-c1ccccc1	5%	1%
CCCCOc1cccc(C2c3c(-c4cc(C)ccc4O)n[nH]c3C(=O)N2CCOC)c1 (stereo unspecified)	10%	-17%
CC(C)c1ccc(N2C(=O)CS(=O)(=O)C23C(=O)N(Cc2cccc(F)c2)c2ccccc23)cc1 (stereo unspecified)	2.5µM*	-3%
COc1ccccc1-c1cc(C(=O)N/N=C/c2cccs2)c2ccccc2n1	-13%	-10%
O=C(O)C[C@H]1OCC=C2CN3CC[C@@]45C6=CC(=O)C(=O)C([N+](=O)[O-])=C6N[C@H]4[C@H]1[C@H]2C[C@@H]35	3%	2%
CN1CCc2nc(SCC(=O)Nc3cccc(F)c3)c(C#N)c(-c3cccs3)c2C1	20µM*	0%
c1cc(OCC2CO2)cc(OCC2CO2)c1 (stereo unspecified)	-6%	4%
CCOC(=O)N1C2C=C(C)[C@@H]2[C@@H]2CC(=O)N21 (stereo partly specified)	13µM*	14µM*
CCOc1ccc(CCNC(=O)c2sc3ncccc3c2-n2cccc2)cc1OCC	u	-6%
CSc1ccc(C(=S)N2CCN(C)CC2)cc1	11%	3%
CCCCN(C)CC(O)Cn1cc(/C=C/C(=O)c2ccc(OCC)cc2)c2ccccc21 (stereo unspecified)	-7%	-12%
COc1cccc(NC(=O)/C(C#N)=C/c2ccc(-c3ccc(C)cc3)o2)c1	u	-6%
COCC(=O)N1c2nc(C(C)C)nn2C2(CCCCC2)[C@@H]2CCCC[C@@H]21	-1%	0%
CN(C)CN1C(=O)S/C(=C2/C(=O)N(CN(C)C)c3ccccc32)C1=O	0%	1%
O=C(Nc1cc(Cl)ccc1Cl)c1cc(S(=O)(=O)N2CCCc3ccccc32)ccc1F	2%	0%
O=C(Nc1nc2ccc(S(=O)(=O)N3CCCC3)cc2s1)c1ccc(F)cc1	-5%	0%
COCCNc1oc(-c2ccc(F)cc2)nc1C#N	1%	-2%
COc1cc(S(=O)(=O)N2CCC(c3nc4ccccc4s3)CC2)ccc1S(=O)(=O)N1CC(C)CC(C)C1 (stereo unspecified)	4µM*	4%
O=S(=O)(NCCO)c1cc[c]([Sb])cc1	-7%	1%
CCc1nc(C)cn1S(=O)(=O)c1ccc(Cl)c(Cl)c1OC	-7%	-9%
Cc1ccc(S(=O)(=O)c2c(Nc3cc(F)ccc3F)sc(C(=O)c3ccc(F)cc3)c2N)cc1	3.2µM*	-5%
Cn1c(C(=O)NCc2ccc3c(c2)OCO3)cc2sccc21	-13%	-3%
CCN(CC)c1ccc(NC(=O)/C=C\c2ccccc2Cl)cc1	25µM*	-10%
Cc1ccc(Nc2nc(C(N)=O)c(NC(=O)c3ccccc3Br)s2)cc1	u	-5%
COc1cc2c(cc1NC(=S)NC(=O)c1c(OC)cccc1OC)oc1ccccc12	6.3µM*	-4%
SMILES	Cruzain noTriton	Cruzain inh Det
O=C(c1ccccc1)c1nn(-c2cccc(Cl)c2)c2nc(-c3ccccc3)cc(=O)n12	25µM*	4%
Cc1cccc(N=C2NN=C(c3c(C)[nH]c4ccccc34)CS2)c1	u	-4%
O=c1c2oc3ccccc3c2n(Cc2cccc(F)c2)c(=O)n1Cc1ccco1	-4%	-2%
O=C(Nc1ccc2oc(-c3ccc4ccccc4c3)nc2c1)c1ccc(Cl)c(Cl)c1	-3%	0%
CCOc1ccccc1NC(=O)c1ccccc1-c1nc(-c2ccccc2)no1	4%	-1%
COc1ccc(Nc2sc(C(=O)c3ccccc3)c(N)c2C(=O)Nc2cc(C)ccc2C)c(OC)c1	10µM*	-1%
Cc1ccc(-c2nn3c(-c4cccc(Cl)c4)nnc3s2)cc1	u	-6%
O=C(Oc1ccc(N(Cc2cccs2)C2=NS(=O)(=O)c3ccccc32)cc1)c1ccccc1	u	2%
COc1cc(C(=O)NCC(c2ccc3c(c2)OCO3)N2CCOCC2)cc(OC)c1OC (stereo unspecified)	-1%	0%
c1ccc2c(c1)[nH]c1ccccc12	0%	-6%
COC(=O)c1sc2nc(SCc3ccccc3C#N)n(N)c(=O)c2c1C	32µM*	-8%
O=C(CSc1nc2ccccc2o1)Nc1nc2ccc(Br)cc2s1	10µM*	1%
O=C1c2ccccc2OC2(C=Cc3ccccc3O2)N1Cc1ccccc1 (stereo unspecified)	25µM*	3%
CC(=O)C1=C(C)NC(SCC(=O)c2ccc(Cl)c(Cl)c2)=C(C#N)C1c1ccco1 (stereo unspecified)	u	-20%
O=C(Nc1nc(-c2ccccc2)cs1)c1ccc2c(c1)S(=O)(=O)c1ccccc1C2=O	u	-4%
O=C(c1ccccc1)[C@H](Nc1ccc2ccccc2c1)c1ccccc1	-5%	-5%
c1ccc(N2CCN(c3nc4ccccc4n4nnnc34)CC2)cc1	25µM*	4%
